From PubChem
Rows were chosen to be rich in hits. Some 1.3% of all compounds tested hit in one or more screens of this group.
IL-2 act – qHTS of IL-2 Activators | 360,000 compounds, 0.065% hits | IL-2 activation reporter assay, cell-based qHTS; stimulated with anti-CD3/CD4/CD28 beads; in transgenic mouse T cells | activation, % (series mostly up to about 46 µM) | AID 652025, 2013; in the data active = activation above about 50%; inconclusive = mostly about 30% to 49%; note: 0% is about no effect
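Unstimulated transgenic mouse T cells; 60-min compound exposure; bead-based TCR/CD4/CD28 stimulation; 18 h culture, 37 degrees C; dual fluorescence (EGFP, DsRed) plate cytometry.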
PKM2 act – qHTS Assay for Activators of Human Muscle isoform 2 Pyruvate Kinase; Pyruvate kinase PKM (Homo sapiens), P14618; purified PKM2, Kinase-Glo ATP luminescence, activation; response scale: 0% is enzyme alone, no compound; Potency, µM (highest dose often 57.5 µM), inactives show at the highest dose activation, most hits filed as activators; 260,000 compounds, 0.34% hits; note: potency is the fitted concentration of half-maximal effect; % is set by controls: 0 for no effect and ±100 for the full control effect; nearly all actives have a fitted effect of over 55% in size
Target sequence (P14618 whole entry, looked up, canonical isoform): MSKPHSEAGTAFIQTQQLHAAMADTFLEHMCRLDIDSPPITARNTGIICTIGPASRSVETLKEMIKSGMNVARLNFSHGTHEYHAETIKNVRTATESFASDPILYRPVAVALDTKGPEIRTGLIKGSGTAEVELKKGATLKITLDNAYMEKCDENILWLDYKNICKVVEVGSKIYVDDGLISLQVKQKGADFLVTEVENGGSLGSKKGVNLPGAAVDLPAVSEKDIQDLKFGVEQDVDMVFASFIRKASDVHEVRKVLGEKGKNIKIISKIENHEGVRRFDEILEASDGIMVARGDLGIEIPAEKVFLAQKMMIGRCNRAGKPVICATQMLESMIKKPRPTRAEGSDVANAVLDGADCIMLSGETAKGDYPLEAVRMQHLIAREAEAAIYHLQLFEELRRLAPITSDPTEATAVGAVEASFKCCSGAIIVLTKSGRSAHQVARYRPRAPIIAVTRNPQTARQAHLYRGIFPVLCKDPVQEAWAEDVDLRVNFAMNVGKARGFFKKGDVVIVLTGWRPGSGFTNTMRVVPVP
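hPK-M2, >95% pure; 0.1 mM ADP / 0.5 mM PEP final; imidazole pH7.2 buffer w/ 7 mM MgCl2, 50 mM KCl; 1 h RT; Kinase-Glo lum. Intermediate enzyme activity for dual inhibitor/activator qHTS.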
BRCA1 expr act – qHTS Assay to Identify Small Molecule Activators of BRCA1 Expression. MCF7-BRCA1-FFLuc reporter, luminescence, 48 h; response scale: scaled: vehicle 0%, 10 µM genistein 100%. Potency, µM (titrated, usually from 46.1 µM), for inactives: at the highest dose activation, actives largely listed as activators. 380,000 compounds, 1.1% hits. AID 624202, 2012; note: potency is the fitted concentration of half-maximal effect; nearly all actives have a fitted effect of over 80% in size
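Activators of BRCA1 expression were detected as increased firefly luciferase luminescence in engineered MCF7 cells after 48 h compound incubation. Signals were scaled to genistein 10 microM as full activation.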
Apoferritin bind – qHTS Assay for Identification of Novel General Anesthetics; AID 485281, 2010; apoferritin/1-aminoanthracene competitive binding, fluorescence; 350,000 compounds, 0.074% hits; Potency, µM (top dose mostly 77.5 µM), for inactives: at the highest dose activity change, negative = displacement, hits mostly inhibitors; Ferritin light chain (Equus caballus), P02791; note: potency is the fitted concentration of half-maximal effect; % is set by controls: 0 for no effect and ±100 for the full control effect; nearly all actives have a fitted effect of over 20% in size
Target sequence (P02791 2-175 limits assumed): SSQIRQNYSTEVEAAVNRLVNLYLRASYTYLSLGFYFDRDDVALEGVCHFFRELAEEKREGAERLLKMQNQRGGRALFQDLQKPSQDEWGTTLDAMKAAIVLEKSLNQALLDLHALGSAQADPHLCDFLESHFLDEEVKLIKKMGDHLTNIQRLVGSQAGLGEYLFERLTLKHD
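Steps: apoferritin (10 uM) was premixed with half-saturated 1-AMA in PBS, compounds were pin-transferred, plates stood 10 min at room temperature, fluorescence was read at 380/535 nm, and curves were fitted with a Hill equation.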
Integrin act MD – qHTS for Activators of Integrin-Mediated Alleviation for Muscular Dystrophy. alpha7betagal myoblasts, beta-gal FDG fluorescence, 48 h. Potency, µM (top dose mostly 38.3 µM), for inactives: at the top dose activation, most hits filed as activators. 350,000 compounds, 0.064% hits;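 note: potency is the fitted concentration of half-maximal effect; 100% = response of the positive control SU9516; nearly all actives have a fitted effect of over 60% in size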
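alpha7betagal+/- myoblasts (passage 13, 250/well) treated 48 h at 37C with compounds at 1:260 dilution of DMSO stock. Lysed, then beta-galactosidase activity read as FDG fluorescence (ex 480/em 540) after 30 min, with pre-read for autofluorescence.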
Starred values were filed as active, the others as inactive; [ ] = another dose, or the depositor's remark. Unless noted, calls come from the whole dose curve; as a rule, active = well fitted curve in the direction sought with a large enough effect; inconclusive = small, poorly fitted or top-dose-only effect, or another doubt; inactive = no such curve, though single readings can be large; an effect the other way counts as inactive or inconclusive.

`O=C(CBr)c1ccc(Oc2ccc(C(=O)C[n+]3ccccc3Cl)cc2)cc1` gave BRCA1 expr act -5.6%.
`Cc1ccc2c(c1)c(CC(NC(=O)c1ccccc1Oc1ccccc1)C(=O)O)cn2C(=O)OCc1ccccc1` (stereo not given) gave Apoferritin bind 6.9%.
Screening CCCC(=O)Nc1nnc(/C=C/c2ccc(OC)cc2)s1 returned IL-2 act -2.3, BRCA1 expr act 5.62µM*, Apoferritin bind 53.8% and Integrin act MD 11.8%.
Cc1ccc(C)c(N2CCN(C(=O)CCn3c(=O)c4cccn4c4cccnc43)CC2)c1 was read as Apoferritin bind 6.0%.
Screening O=C(NCCc1ccc(F)cc1)c1cccs1 returned IL-2 act -0.4, PKM2 act 4.0%, BRCA1 expr act 11.2µM*, Apoferritin bind -6.8% and Integrin act MD 1.0%.
`O=C(c1ccco1)n1nc(-c2ccccc2)nc1SCc1ccccc1` gave IL-2 act -2.3, PKM2 act -3.3%, BRCA1 expr act 2.82µM*, Apoferritin bind -16.7% and Integrin act MD 12.6%.
Screening O=C(Nc1ccc2c(c1)OCCO2)c1ccc(Cl)c(Cl)c1 returned IL-2 act -3.6, PKM2 act 2.0%[11.5 µM], BRCA1 expr act 12.6µM*, Apoferritin bind -9.5% and Integrin act MD -0.3%.
COc1ccc(NC(=O)CSC2=C(C#N)C(c3ccco3)C3=C(CCCC3=O)N2)c(OC)c1 (stereo not given) was read as IL-2 act -1.9, PKM2 act 17.6%, BRCA1 expr act inconclusive, Apoferritin bind inconclusive and Integrin act MD -30.4%.
CSc1ncc(C(=O)NCc2ccc(C)cc2)c(-c2ccccc2)n1 was read as Apoferritin bind 31.4%.
Cc1ccc2c(cnn2C(=O)CCCC(=O)NCc2ccc(F)cc2)c1 was read as IL-2 act -0.3, PKM2 act -4.6%, BRCA1 expr act 80.6%, Apoferritin bind -19.0% and Integrin act MD -10.4%.
`Cc1ccc(Nc2nc(Nc3ccc(Cl)cc3)nc(N3CCOCC3)n2)cc1` gave BRCA1 expr act -19.9%.
`CCC1=Nc2cc(C(=O)NCc3ccco3)ccc2Sc2ccccc21` gave IL-2 act -3.9, PKM2 act 17.8µM*, BRCA1 expr act -37.4%, Apoferritin bind inconclusive and Integrin act MD 13.4%.
Screening N#C/C(=C/c1ccc(N2CCCCC2)o1)C(=O)Nc1ccc(Cl)cc1 returned IL-2 act inconclusive, PKM2 act -1.6%, BRCA1 expr act 4.47µM*, Apoferritin bind -7.8% and Integrin act MD -6.3%[7.66 µM].
Screening CSc1ccc(/C=C/C(=O)NC(=O)c2ccccc2O)cc1 returned IL-2 act 0.1, PKM2 act -0.4%, BRCA1 expr act 12.6µM*, Apoferritin bind -14.2% and Integrin act MD 10.7%.
`O=C(CCc1ccccc1)NCCC1=CCCCC1` gave IL-2 act 2.3, PKM2 act 1.3%, BRCA1 expr act 11.2µM*, Apoferritin bind -12.7% and Integrin act MD 26.1%.
For O=C(Nc1cccc([N+](=O)[O-])c1)NC1CCCCCCC1 the results were IL-2 act -2.8, PKM2 act -8.4%, BRCA1 expr act 6.31µM*, Apoferritin bind inconclusive and Integrin act MD -9.6%.
Screening Cc1nc(C#N)c(N/N=C/c2cccc(Cl)c2)o1 returned IL-2 act -2.7, PKM2 act -3.3%, BRCA1 expr act 22.4µM*, Apoferritin bind -3.7% and Integrin act MD 2.7%.
For C=C(C)C(=O)OC1(C(F)(F)F)Oc2cc(C)ccc2NC1=O (stereo not given) the results were IL-2 act -2.8, PKM2 act -0.7%, BRCA1 expr act -57.7%, Apoferritin bind 17.8µM* and Integrin act MD -9.1%.
`O=C(O)c1ccc(COc2ccc3c4c(c(=O)oc3c2)CCC4)o1` gave IL-2 act 0.6, PKM2 act -17.4%, BRCA1 expr act 0.0%, Apoferritin bind -2.4% and Integrin act MD inconclusive.
`Nc1nc(-c2ccc(-c3ccccc3)cc2)cs1` gave IL-2 act -0.5, PKM2 act -15.2%, BRCA1 expr act inconclusive, Apoferritin bind -7.1% and Integrin act MD 32.9%.
Screening CC(C)(C)c1ccc(C(=O)C[n+]2cc(Br)cc(Br)c2)cc1 returned BRCA1 expr act 0.3%.
`O=[N+]([O-])c1cccc(/C=N/Nc2nccnc2Cl)c1` gave IL-2 act -0.6, PKM2 act -49.2%, BRCA1 expr act 7.94µM*, Apoferritin bind -19.9% and Integrin act MD -18.9%.
Screening Cc1cc(-c2ccco2)n(-c2ccccc2)n1 returned IL-2 act -0.3, PKM2 act 13.2%, BRCA1 expr act -4.2%, Apoferritin bind -11.8% and Integrin act MD -22.8%.
`O=S(=O)(c1ccccc1F)N1CCN(C(=S)NCc2ccccc2)CC1` gave IL-2 act 7.1, PKM2 act inconclusive, BRCA1 expr act -2.1%, Apoferritin bind 35.8% and Integrin act MD 9.7%.
Screening O=C(c1ccco1)N1CCN(c2ccc(Cl)c(Cl)c2)CC1 returned IL-2 act 1.4, BRCA1 expr act 12.6µM* and Integrin act MD 0.3%[7.66 µM].
`COc1ccc(C(=O)NCC(c2ccc(N(C)C)cc2)N2CCCC2)c(OC)c1` (stereo not given) gave Apoferritin bind 8.3%.
Nc1nc(-c2ccccc2)c(-c2ccc([N+](=O)[O-])cc2)s1 was read as IL-2 act 0.3, PKM2 act 20µM*, BRCA1 expr act -21.5%, Apoferritin bind 3.0% and Integrin act MD -5.2%.
O=C(CCCC(=O)c1ccc(F)cc1)c1ccc(F)cc1 was read as IL-2 act -3.8, BRCA1 expr act 2.51µM*, Apoferritin bind -6.8% and Integrin act MD 8.9%.
`c1ccc(CSc2ncnc3c2ncn3C2CCCCO2)cc1` (stereo not given) gave IL-2 act 0.5, BRCA1 expr act inconclusive and Integrin act MD 31.1%.
`CCOc1ccc(NC(=O)Cc2ccccc2)cc1` gave IL-2 act -0.8, PKM2 act -5.0%, BRCA1 expr act 7.08µM*, Apoferritin bind -14.6% and Integrin act MD 14.0%.
For CC(=O)Oc1ccc(C2OC(=O)c3ccccc3N2C(C)=O)cc1 (stereo not given) the results were IL-2 act 1.8, PKM2 act -5.4%, BRCA1 expr act 3.4%, Apoferritin bind -2.2% and Integrin act MD 0.0%.
Screening COc1ccc(S(=O)(=O)N2CCCN(S(=O)(=O)c3ccc(OC)cc3C)CC2)c(C)c1 returned IL-2 act -2.0, PKM2 act 8.91µM*, BRCA1 expr act -38.6%, Apoferritin bind -15.8% and Integrin act MD -31.8%.
COc1ccc(OC)c(C2SCCN2S(C)(=O)=O)c1 (stereo not given) was read as IL-2 act -1.6, PKM2 act -0.5%, BRCA1 expr act 12.0%, Apoferritin bind -0.8% and Integrin act MD 9.3%.
For CC(Cc1cccs1)NC(=O)Nc1ccc([N+](=O)[O-])cc1 (stereo not given) the results were IL-2 act 0.0, PKM2 act 2.9%, BRCA1 expr act 5.62µM*, Apoferritin bind inconclusive and Integrin act MD -18.8%.
